The text below walks through data of PubChem BioAssay (NCI).

This is part of a sample that, as a whole, favours compounds with a hit. Of some 83,000 tested, about 20% had one in any assay.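 A percent growth of 40 corresponds to 60% growth inhibition; 0 means no net growth; -100 means all cells died. Active threshold: below 10.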 Activity calls are given as the source filed them.

The first assay relates to HCT-116 colon. The assay is described as follows: NCI-60 one-dose screen, 48 h (100 = growth as untreated, 0 = no growth, -100 = all killed). Particulars: 10 µM unless noted.
With `COc1c(B(O)O)cc(F)cc1-c1nc2c(F)cc3[nH]ncc3c2c2c1CCCC2`, the growth is 4.76% (active).

`CC1=C(C(=O)Nc2ccccc2)C(c2cccc(Cl)c2Cl)n2c(nc3ccccc32)N1` (stereo unspecified): the growth is 29.6% (inactive).

With `COc1ccccc1NC(=O)c1ccc(NC(=O)CCl)s1`, the growth is -68.5% (active).

`O=C(CSc1nc2sc3c(c2c(=O)n1-c1ccc(Cl)cc1)CCCC3)NNC(=O)c1ccc(Br)cc1`: the growth is 64% (inactive).

Take `O=C1CCC(N2C(=O)c3cccc(NCCOCCOCCOCCC(=O)NCCCC(=O)NC(c4ccc5c(c4)OCO5)c4cc(Cl)c5cccnc5c4O)c3C2=O)C(=O)C1` (stereo unspecified): the growth was 28.3% (inactive).

Turning to `NCCCCn1c(SCCc2c[nH]c3ccccc23)nnc1-c1ccc2ccccc2n1`, the growth was -94.1% (active).

With `CCCSc1nnc(-c2sc3nc4ccccc4n3c2C)o1`, the growth was 106% (inactive).

Regarding `Cc1ccc2c(c1)/C(=C/C(=O)c1cc3ccccc3oc1=O)C(=O)N2`, the growth was 18.9% (inactive).

`Cn1cc(-c2cc(N)n3nc(-c4c[nH]c5ccccc45)cc3n2)c2cc(F)ccc21`: the growth was -71.3% (active).

As to `COc1ccccc1/C=C/c1cccc(NC(=S)NCCCCN(C)C)c1`, the growth is -43.4% (active).

Regarding `O=C1NC(=S)/C(=C/c2cn(-c3ccccc3)nc2-c2ccccc2)S1`, the growth was 18.6% (inactive).

Turning to `Cc1cc(C)c2[nH]c(=O)c(C(c3nnnn3Cc3ccc4c(c3)OCO4)N3CCN(C)CC3)cc2c1` (stereo unspecified), the growth is 105% (inactive).

In the case of `C[C@@H]1[C@H]2C[C@@H](C[C@H]1NCc1nc3ccccc3n1C1CCCCCC1)C2(C)C`, the growth is 23.4% (inactive).

`O=c1c(-c2nc(-c3ccccc3)c(-c3ccccc3)[nH]2)coc2ccc(F)cc12`: the growth is 39.4% (inactive).

For the molecule `CN1CCc2c(sc3ncnc(N/N=C/c4cccc(Cl)c4Cl)c23)C1`, the growth was -82.8% (active).

With `COc1ccc(N=Nc2c(N)nn3c(N)c(C#N)c(-c4ccccc4)nc23)cc1`, the growth is 20.2% (inactive).

For `COc1ccc(/C=C/C(=O)c2ccc(OC)c(S(N)(=O)=O)c2)c(C(F)(F)F)c1`, the growth was -44.3% (active).

In the case of `COc1ccc(C2=Nc3c(N)nc(N)nc3NC(c3ccc(Oc4nc(Nc5ccc(F)cc5)nc(N(C)C)n4)c(OC)c3)C2)cc1` (stereo unspecified), the growth is 44.2% (inactive).

Turning to `COc1ccc(NC(=O)NN2C(=O)c3ccccc3N(C)C2c2ccc(OC)cc2)cc1` (stereo unspecified), the growth is 59.4% (inactive).

On to `COc1nc(N)ncc1-c1ccc2ncnc(N3CCc4cc(F)c(Cl)cc43)c2c1`, for which the growth is -8.98% (active).

Consider `COc1ccc(NC(=O)Nc2nc3ccc([N+](=O)[O-])cc3s2)cc1`, for which the growth is 10.3% (inactive).

In the case of `COc1ccc(NC(=O)N/N=C/c2c[nH]c3ccccc23)cc1`, the growth is 21.5% (inactive).

With `CC1=C(C(=O)Nc2ccccc2)C(c2ccc3ccccc3c2)n2c(nc3ccccc32)N1` (stereo unspecified), the growth is -36.4% (active).

Consider `O=C(N/N=C/c1c[nH]c2ccccc12)Nc1ccccc1Cl`, for which the growth was -12.7% (active).

`O=C(N=Nc1c(O)[nH]c2ccc(Br)cc12)c1ccc2nc(-c3ccc(Cl)cc3)[nH]c2c1`: the growth was 8.39% (active).

Take `COc1ccc2c(c1)C(Sc1ccc(Br)cc1)c1c(nc(N)c(C#N)c1N)O2` (stereo unspecified): the growth was 75.1% (inactive).

As to `C=CC(=O)N1CCN(c2ccc3nc4c(nc3c2C(F)(F)F)C(=O)c2ncccc2C4=O)CC1`, the growth is -25.7% (active).

As to `COc1ccc(NC(=O)CSc2nnc(-c3ccc(-c4nc5ccc(Cl)cc5[nH]4)cc3)o2)cc1`, the growth is 9.94% (active).

With `O=c1[nH]c2ccccc2cc1COc1ccc(Nc2nccc(-c3ccc(Cl)cc3)n2)cc1`, the growth was 96.4% (inactive).

As for `Cc1ccc(C(=O)Nc2ccc(-n3ccnc3)c(C(F)(F)F)c2)cc1C#Cc1cnc2cccnn12`, the growth was 0.409% (active).

As to `Cc1cccc(/C=C/c2ccc(NC(=S)NCCCCN(C)C)cc2)c1`, the growth was -45.1% (active).

As to `N#Cc1cc(-c2ccc3ncnc(N4CCc5cc(F)c(Cl)cc54)c3c2)cnc1N`, the growth is 33.2% (inactive).

Take `COc1ccc(-c2nnc3c(/C=C/c4ccc(Br)cc4)nc4ccccc4n23)cc1`: the growth was -53.8% (active).

As to `O=C(CSc1nnc(-c2ccc(-c3nc4ccccc4[nH]3)cc2)o1)Nc1ccccc1`, the growth is 50.8% (inactive).

`NC(=O)c1ccc(-c2ccc3ncnc(N4CCc5cc(F)c(Cl)cc54)c3c2)cn1`: the growth was 63.6% (inactive).

In the case of `O=C(Nc1ccc(-c2ccc3c(c2)NC(=O)/C3=C\c2ccc[nH]2)cc1)Nc1ccc(Cl)c(C(F)(F)F)c1`, the growth is 2.62% (active).

Turning to `Nc1nn2c(-c3cc4cc(Br)ccc4oc3=O)ccnc2c1N=Nc1ccc(Br)cc1`, the growth was 16.2% (inactive).

On to `FC(F)(F)c1cc2c(Cl)ncnc2n1CCN1CCCCC1`, for which the growth is 8.04% (active).

A further assay relates to HCC-2998 colon. Described as above. Particulars: 10 µM unless noted.
`COc1c(B(O)O)cc(F)cc1-c1nc2c(F)cc3[nH]ncc3c2c2c1CCCC2`: the growth is 20.1% (inactive).

With `CC1=C(C(=O)Nc2ccccc2)C(c2cccc(Cl)c2Cl)n2c(nc3ccccc32)N1` (stereo unspecified), the growth was 25.6% (inactive).

In the case of `COc1ccccc1NC(=O)c1ccc(NC(=O)CCl)s1`, the growth is 27.2% (inactive).

For the molecule `O=C(CSc1nc2sc3c(c2c(=O)n1-c1ccc(Cl)cc1)CCCC3)NNC(=O)c1ccc(Br)cc1`, the growth is 108% (inactive).

Turning to `O=C1CCC(N2C(=O)c3cccc(NCCOCCOCCOCCC(=O)NCCCC(=O)NC(c4ccc5c(c4)OCO5)c4cc(Cl)c5cccnc5c4O)c3C2=O)C(=O)C1` (stereo unspecified), the growth is 30% (inactive).

Turning to `NCCCCn1c(SCCc2c[nH]c3ccccc23)nnc1-c1ccc2ccccc2n1`, the growth was -90.2% (active).

With `CCCSc1nnc(-c2sc3nc4ccccc4n3c2C)o1`, the growth was 112% (inactive).

Consider `Cc1ccc2c(c1)/C(=C/C(=O)c1cc3ccccc3oc1=O)C(=O)N2`, for which the growth was 106% (inactive).

As to `Cn1cc(-c2cc(N)n3nc(-c4c[nH]c5ccccc45)cc3n2)c2cc(F)ccc21`, the growth was -65.5% (active).

Consider `COc1ccccc1/C=C/c1cccc(NC(=S)NCCCCN(C)C)c1`, for which the growth was -94.1% (active).

`O=C1NC(=S)/C(=C/c2cn(-c3ccccc3)nc2-c2ccccc2)S1`: the growth was 29.2% (inactive).

In the case of `Cc1cc(C)c2[nH]c(=O)c(C(c3nnnn3Cc3ccc4c(c3)OCO4)N3CCN(C)CC3)cc2c1` (stereo unspecified), the growth was 121% (inactive).

For the molecule `C[C@@H]1[C@H]2C[C@@H](C[C@H]1NCc1nc3ccccc3n1C1CCCCCC1)C2(C)C`, the growth is 37.6% (inactive).

Regarding `O=c1c(-c2nc(-c3ccccc3)c(-c3ccccc3)[nH]2)coc2ccc(F)cc12`, the growth is 77.2% (inactive).

Regarding `CN1CCc2c(sc3ncnc(N/N=C/c4cccc(Cl)c4Cl)c23)C1`, the growth is 6.03% (active).

In the case of `COc1ccc(N=Nc2c(N)nn3c(N)c(C#N)c(-c4ccccc4)nc23)cc1`, the growth is 65.2% (inactive).

`COc1ccc(/C=C/C(=O)c2ccc(OC)c(S(N)(=O)=O)c2)c(C(F)(F)F)c1`: the growth is -95.4% (active).

With `COc1ccc(C2=Nc3c(N)nc(N)nc3NC(c3ccc(Oc4nc(Nc5ccc(F)cc5)nc(N(C)C)n4)c(OC)c3)C2)cc1` (stereo unspecified), the growth is 80.1% (inactive).

For `COc1ccc(NC(=O)NN2C(=O)c3ccccc3N(C)C2c2ccc(OC)cc2)cc1` (stereo unspecified), the growth is 113% (inactive).

Consider `COc1nc(N)ncc1-c1ccc2ncnc(N3CCc4cc(F)c(Cl)cc43)c2c1`, for which the growth was 12.2% (inactive).

On to `COc1ccc(NC(=O)Nc2nc3ccc([N+](=O)[O-])cc3s2)cc1`, for which the growth was 19.2% (inactive).

Consider `COc1ccc(NC(=O)N/N=C/c2c[nH]c3ccccc23)cc1`, for which the growth was 44.3% (inactive).

As to `CC1=C(C(=O)Nc2ccccc2)C(c2ccc3ccccc3c2)n2c(nc3ccccc32)N1` (stereo unspecified), the growth is 52.3% (inactive).

Turning to `O=C(N/N=C/c1c[nH]c2ccccc12)Nc1ccccc1Cl`, the growth was -22% (active).

On to `O=C(N=Nc1c(O)[nH]c2ccc(Br)cc12)c1ccc2nc(-c3ccc(Cl)cc3)[nH]c2c1`, for which the growth was -66.8% (active).

For the molecule `COc1ccc2c(c1)C(Sc1ccc(Br)cc1)c1c(nc(N)c(C#N)c1N)O2` (stereo unspecified), the growth is 111% (inactive).

Turning to `C=CC(=O)N1CCN(c2ccc3nc4c(nc3c2C(F)(F)F)C(=O)c2ncccc2C4=O)CC1`, the growth was 5.17% (active).

Consider `COc1ccc(NC(=O)CSc2nnc(-c3ccc(-c4nc5ccc(Cl)cc5[nH]4)cc3)o2)cc1`, for which the growth is 109% (inactive).

In the case of `O=c1[nH]c2ccccc2cc1COc1ccc(Nc2nccc(-c3ccc(Cl)cc3)n2)cc1`, the growth was 116% (inactive).

Turning to `Cc1ccc(C(=O)Nc2ccc(-n3ccnc3)c(C(F)(F)F)c2)cc1C#Cc1cnc2cccnn12`, the growth was 29.9% (inactive).

On to `Cc1cccc(/C=C/c2ccc(NC(=S)NCCCCN(C)C)cc2)c1`, for which the growth was -92.7% (active).

On to `N#Cc1cc(-c2ccc3ncnc(N4CCc5cc(F)c(Cl)cc54)c3c2)cnc1N`, for which the growth was 50.1% (inactive).

Take `COc1ccc(-c2nnc3c(/C=C/c4ccc(Br)cc4)nc4ccccc4n23)cc1`: the growth is 87.7% (inactive).

Turning to `O=C(CSc1nnc(-c2ccc(-c3nc4ccccc4[nH]3)cc2)o1)Nc1ccccc1`, the growth was 92.3% (inactive).

For `NC(=O)c1ccc(-c2ccc3ncnc(N4CCc5cc(F)c(Cl)cc54)c3c2)cn1`, the growth was 89.7% (inactive).

In the case of `O=C(Nc1ccc(-c2ccc3c(c2)NC(=O)/C3=C\c2ccc[nH]2)cc1)Nc1ccc(Cl)c(C(F)(F)F)c1`, the growth was 48.4% (inactive).

As for `Nc1nn2c(-c3cc4cc(Br)ccc4oc3=O)ccnc2c1N=Nc1ccc(Br)cc1`, the growth was 39.2% (inactive).

For the molecule `FC(F)(F)c1cc2c(Cl)ncnc2n1CCN1CCCCC1`, the growth is -75.1% (active).
